# In the library only some 9.9% were active in any assay of this set; here they are far more common.
# Tau fluor cs = Counterscreen qHTS for Inhibitors of Tau Fibril Formation, Fluorescence Polarization. tau K18 P301L Alexa594 fluorescence, heparin fibrillization. Potency, µM (series often up to 57.7 µM), without a hit: at the highest dose activity change, negative = decrease. actives 0.93% (n = 280,000); active = well fitted curve in the direction sought with a large enough effect; inconclusive = small, poorly fitted or top-dose-only effect, or another doubt; inactive = no such curve, though single readings can be large; an effect the other way counts as inactive or inconclusive; note: nearly all actives have a fitted effect of over 55% in size
#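 Human tau K18 P301L (15 uM unlabeled, 0.24 uM Alexa 594-labeled) in 100 mM sodium acetate pH 7 with 20 uM heparin, 6 hr at 37 C. ThT 30 uM added, 1 hr ambient; Alexa 594 FP and total fluorescence read at 555/632 nm.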
# ALDH1A1 block = qHTS Assay for Inhibitors of Aldehyde Dehydrogenase 1 (ALDH1A1) | Aldehyde dehydrogenase 1A1 (Homo sapiens), P00352 | Purified ALDH1A1, NADH fluorescence, propionaldehyde substrate | Potency, µM (series often up to 75.3 µM), for the others: at the top dose activity, negative = inhibition, most hits filed as inhibitors | actives 7.3% (n = 220,000) | AID 1030, 2008;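 note: plate controls were no enzyme wells and a reference inhibitor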
# Target sequence (P00352 whole entry, looked up): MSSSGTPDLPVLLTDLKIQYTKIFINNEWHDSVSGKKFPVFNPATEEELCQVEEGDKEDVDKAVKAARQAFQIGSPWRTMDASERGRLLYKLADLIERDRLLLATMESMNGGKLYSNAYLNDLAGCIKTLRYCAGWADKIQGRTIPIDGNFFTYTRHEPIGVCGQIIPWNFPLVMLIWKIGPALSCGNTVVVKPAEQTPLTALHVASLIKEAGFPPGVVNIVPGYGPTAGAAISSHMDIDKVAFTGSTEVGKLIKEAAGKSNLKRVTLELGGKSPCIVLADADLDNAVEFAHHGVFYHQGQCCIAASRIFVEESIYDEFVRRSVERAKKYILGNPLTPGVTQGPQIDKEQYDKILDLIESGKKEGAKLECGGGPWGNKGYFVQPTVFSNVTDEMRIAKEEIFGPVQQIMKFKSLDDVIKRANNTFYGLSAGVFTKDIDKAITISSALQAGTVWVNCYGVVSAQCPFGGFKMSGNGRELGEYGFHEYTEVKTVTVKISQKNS
# KDM4E inh = qHTS Assay for Inhibitors of Human Jumonji Domain Containing 2E (JMJD2E); Lysine-specific demethylase 4E (Homo sapiens), B2RXH2; JMJD2E catalytic domain, FDH-coupled NADH fluorescence (FDH is formaldehyde dehydrogenase); Potency, µM (doses to about 57.1 µM), inactives show at the highest dose activity change, negative = inhibition, hits mostly inhibitors; actives 1.6% (n = 230,000);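 note: 0% = wells with enzyme and -100% = buffer wells without enzyme; nearly all actives have a fitted effect of over 50% in size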
# Tau fibril FP = qHTS for Inhibitors of Tau Fibril Formation, Fluorescence Polarization; Microtubule-associated protein tau (Homo sapiens), P10636; K18 P301L tau heparin fibrillization, Alexa594 FP, 6 h; Potency, µM (titrated, usually from 57.7 µM), for inactives: at the top dose activity, negative = inhibition, actives largely listed as inhibitors; actives 0.39% (n = 280,000); AID 1468, 2008; active = well fitted curve in the direction sought with a large enough effect; inconclusive = small, poorly fitted or top-dose-only effect, or another doubt; inactive = no such curve, though single readings can be large; an effect the other way counts as inactive or inconclusive; note: nearly all actives have a fitted effect of over 55% in size
#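 Quantitative HTS format: compounds meet 15 uM recombinant K18 P301L tau and Alexa 594-tau tracer in 100 mM sodium acetate pH 7; 20 uM heparin triggers fibrillization at 37 C over 6 hr; FP gives the signal.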
# Tau ThT inhib = qHTS for Inhibitors of Tau Fibril Formation, Thioflavin T Binding; Microtubule-associated protein tau (Homo sapiens), P10636; recombinant tau K18 P301L (four-repeat tau fragment), heparin-induced fibrillization, ThT fluorescence; Potency, µM (doses to about 57.4 µM), for the others: at the top dose activity, negative = inhibition, most hits filed as inhibitors; actives 2.1% (n = 270,000); active = well fitted curve in the direction sought with a large enough effect; inconclusive = small, poorly fitted or top-dose-only effect, or another doubt; inactive = no such curve, though single readings can be large; an effect the other way counts as inactive or inconclusive; note: nearly all actives have a fitted effect of over 55% in size
#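 Recombinant human tau K18 fragment […] carrying P301L, 15 uM unlabeled plus 0.24 uM Alexa 594-labeled, was fibrillized with 20 uM heparin in 100 mM sodium acetate pH 7 for 6 hr at 37 C; 30 uM ThT fluorescence read after 1 hr.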
# HPGD block = qHTS Assay for Inhibitors of HPGD (15-Hydroxyprostaglandin Dehydrogenase); AID 894, 2007; purified HPGD, NADH fluorescence kinetic, PGE2 substrate; 15-hydroxyprostaglandin dehydrogenase [NAD(+)] (Homo sapiens), P15428; Potency, µM, without a hit: top-dose activity change, negative = inhibition, most hits filed as inhibitors; actives 4.3% (n = 150,000)
# Target sequence (P15428 whole entry, looked up): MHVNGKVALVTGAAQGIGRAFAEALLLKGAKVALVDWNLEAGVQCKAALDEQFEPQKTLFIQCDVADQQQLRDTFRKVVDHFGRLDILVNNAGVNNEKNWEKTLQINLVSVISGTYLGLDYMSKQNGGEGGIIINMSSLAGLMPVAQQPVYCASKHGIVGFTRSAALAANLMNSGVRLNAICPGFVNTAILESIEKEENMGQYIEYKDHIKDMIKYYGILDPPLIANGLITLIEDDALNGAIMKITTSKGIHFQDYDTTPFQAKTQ
#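 20 nM HPGD preincubated 15 min at room temperature with compound in 50 mM Tris-HCl pH 8, 0.01% Tween 20. Started with 1 mM NAD+ and 30 uM prostaglandin E2; NADH fluorescence (360/450 nm) read 5 times over 30-s intervals, last minus first.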
# An asterisk follows results filed as active; ? = inconclusive; nt = not tested or not shown; [ ] = another dose, or the depositor's remark. Unless noted, calls come from the whole dose curve; as a rule, active = well fitted inhibition curve with a large enough effect (not every such curve was filed as active); inconclusive = small, poorly fitted or top-dose-only effect, or another doubt; inactive = no such curve, though single readings can be large or run the other way. Unless noted, % is set by controls: 0 for no effect and ±100 for the full control effect; potency is the fitted concentration of half-maximal effect.
SMILES,Tau fluor cs,ALDH1A1 block,KDM4E inh,Tau fibril FP,Tau ThT inhib,HPGD block
COc1ccc(N2CCN(C(CNC(=O)c3c(F)cccc3F)c3ccc4c(c3)OCO4)CC2)cc1 (centres undefined),?,nt,nt,16.0%,?,nt
CCCCn1c(NCc2ccc(N(C)C)cc2)nc2ccccc21,?,14.1µM*,0.4%,1.6%,?,nt
O=C(c1ccc(Br)s1)N1CCN(C/C=C/c2ccccc2)CC1,-19.2%,17.8µM*,3.6%,-1.9%,-17.0%,-24.2%
CCN=C1S/C(=C\c2ccc(Sc3ccc(Cl)cc3)o2)C(=O)N1CC,-15.4%,-10.9%,1.9%,-2.0%,-14.5%,-16.4%
O=C(COC(=O)c1ccccc1Nc1ccc(SC(F)F)cc1)NCc1ccco1,-10.9%,-7.5%,?,5.2%,4.1%,14.1µM*
COc1ccc(-n2c(SCC(=O)NNC(=O)c3ccc(C)cc3)nnc2-c2ccncc2)cc1,-4.1%,-11.8%,2.4%,-7.4%,0.6%,-11.3%
COc1ccccc1NC(=O)c1cc(S(=O)(=O)NCCC2=CCCCC2)ccc1F,-27.5%,nt,nt,-7.7%,-0.2%,nt
COc1cccc(NC(=S)Nc2ccc(O)cc2)c1,?,nt,-18.1%,?,17.8µM*,nt
O=C(NCCCN1CCCC1=O)c1ccc2c(=O)n(-c3ccc(F)cc3)c(=S)[nH]c2c1,-5.0%,14.1µM*,?,-8.8%,-2.0%,nt
Cc1noc(Cn2c(=O)c3cc4c(cc3n(CC(=O)Nc3cccc(Cl)c3)c2=O)OCO4)n1,?,nt,nt,?,15.3%,nt
CCOC(=O)c1cnc(SC2CC(=O)N(c3cccc(OC)c3)C2=O)nc1N (centres undefined),?,-0.7%,-3.5%,6.8%,-5.0%,nt
COc1cccc(C(=O)N2c3nc(-c4ccco4)nn3C3(CCCCC3)[C@@H]3CCCC[C@@H]32)c1,-7.3%,nt,nt,0.3%,-8.5%,nt
N#CC1=C(N)SC(N)=C(C#N)C1C1CC=CCC1 (centres undefined),-5.3%,?,-23.9%,2.5%,-3.0%,-17.4%
O=C(NC1CCCCC1)c1cccs1,4.8%,-12.0%,3.4%,1.7%,2.7%,31.6µM*
O=C(Nc1ccc2c(c1)OCCO2)c1ccc(Cl)c(S(=O)(=O)N2CCOCC2)c1,-15.3%,5.01µM*,11.4%,-6.4%,-10.0%,-9.1%
Cc1ccc(OCC(=O)NC(=S)Nc2cccc(NC(=O)c3ccccc3Cl)c2)cc1,-12.0%,12.6µM*,9.9%,-2.9%,3.3%,-8.5%
COc1cc(C(=O)NCC(c2ccc(N(C)C)cc2)N2CCc3ccccc32)cc(OC)c1OC (centres undefined),?,nt,nt,-1.8%,?,nt
Cn1c(SCCC#N)nnc1-c1ccc(F)cc1,-3.1%,0.6%,-0.2%,10.4%,-1.5%,nt
CCC1=C(OC(=O)N(CC)CC)N2C(=O)OC(=NCCOC)[C@]2(C)[C@H]2C1=CC[C@H]1C(=O)N(CC(=O)OC)C(=O)[C@H]12,-0.7%,28.2µM*,2.4%,-1.4%,-12.8%,-15.0%
Cc1cc2c(c(=O)o1)C(C1C=CCCC1)C(C#N)=C(N)O2 (centres undefined),-9.3%,7.94µM*,-1.1%,1.0%,-12.0%,28.2µM*
CCOCCn1c(SC)nc2c1c(=O)[nH]c(=O)n2C,3.0%,14.1µM*,0.8%,-1.7%,3.5%,20µM*
COc1cccc(-c2cc(C(=O)N3CCCCCC3)no2)c1,1.8%,?,-19.0%,1.6%,1.4%,2.51µM*
CCCCNC(=O)N1CCN(c2ccccc2OC)CC1,-6.4%,2.2%,-1.6%,-1.3%,-8.6%,nt
Cc1ccc(C(C)C)cc1NC(=O)Nc1ccc([N+](=O)[O-])cc1,7.94µM*[quencher],nt,-7.4%,31.6µM*,?,nt
C=CCOC(=O)C1=C(C)Nc2nnnn2C1c1cccs1 (centres undefined),-2.1%,6.31µM*,2.3%,1.5%,0.4%,-16.1%
SMILES,Tau fluor cs,ALDH1A1 block,KDM4E inh,Tau fibril FP,Tau ThT inhib,HPGD block
COc1ccccc1C(=O)N1CCC(N2CCN(c3ccccc3)CC2)CC1,-18.7%,nt,?,-12.4%,-14.7%,nt
CCOC(=O)c1ccc(N2C(=O)C3CC=C(C)CC3C2=O)cc1 (centres undefined),-11.7%,?,0.8%,0.0%,-8.4%,-13.8%
Cc1cc(O)c(C(C[N+](=O)[O-])c2ccc(Cl)cc2)c(=O)o1 (centres undefined),-17.6%,?,5.9%,?,?,-11.2%
CCOC(=O)CSc1nnc(CSc2nc3sc4c(c3c(=O)[nH]2)CCCC4)n1-c1ccccc1,-0.5%,-0.2%,-7.3%,6.2%,-10.5%,14.1µM*
Cc1ccc(-c2csc(NC(=O)c3cc([N+](=O)[O-])ccc3N3CCOCC3)n2)cc1,-12.2%,-4.9%,-4.1%,4.0%,-3.0%,nt
CC1SC(=NC(=O)C(C)N2C(=O)c3ccccc3C2=O)NC1=O (centres undefined),-7.1%,?,-2.9%,?,?,-17.5%
COc1ccc(NC(=O)N2CC3(CCN(C(=O)c4ccc(OC)cc4)CC3)C2)cc1,nt,-6.0%,nt,nt,nt,-6.3%
Cc1ccc(C(=O)Nc2cccc(C(F)(F)F)c2)cc1NC(=O)c1csc(-c2ccncc2)n1,-14.7%,nt,0.1%,-9.4%,-10.8%,nt
CC(C)Oc1cccc(-c2nnc(SCC(=O)Nc3ccc4c(c3)OCCO4)n2N)c1,-9.5%,12.6µM*,-8.2%,0.7%,-11.3%,-11.8%
COc1ccc(-c2[nH]c(-c3ccc(C)cc3)nc2SCC(=O)NCc2ccco2)cc1OC,?,?,?,11.1%,?,-22.5%
O=C(Nc1sc2c(c1C(=O)c1ccc(Cl)cc1)CCCC2)c1cccnc1,?,20µM*,-17.3%,-12.2%,?,-17.8%
COc1cccc([C@@H]2Oc3ccc(Br)cc3C[C@H]2OC(=O)Nc2ccc(C)c(Br)c2)c1,-3.4%,-3.8%,-24.1%,6.6%,-9.2%,-15.0%
Cc1ccc(-c2noc(-c3ccc(NCc4ccco4)c([N+](=O)[O-])c3)n2)cc1,-8.4%,nt,nt,1.4%,-6.9%,nt
CSc1ccc(OC2CCCCC2NS(=O)(=O)c2ccc(Cl)cc2)cc1 (centres undefined),-20.3%,0.447µM*,-9.8%,2.1%,-1.1%,-12.6%
O=S(=O)(NCc1ccccc1)c1ccc2[nH]c3c(c2c1)CCCCC3,?,nt,nt,-11.2%,11.4%,nt
CC(=O)[C@]1(O)Cc2c(O)c3c(c(O)c2[C@@H](O[C@H]2C[C@H](N)[C@H](O)[C@H](C)O2)C1)C(=O)c1ccccc1C3=O,?,?,?,?,3.55µM*,-14.8%
COc1cc2c(cc1OC)n(CC(=O)c1ccc(C)cc1)c(=O)n1nc(CCn3nc(C)cc3C)nc21,5.0%,nt,nt,-7.5%,11.4%,nt

# Bioassay records (PubChem BioAssay)
